Here are results for 32 molecules from PubChem BioAssay (NCI).

Compounds without any hit were thinned out: in the full panel of roughly 83,000, 20% have a hit.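 Treatment: one concentration, 48 hours, 96-well format. Scoring: percent growth, with anything below 10 considered active.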 Calls of active or inactive are those of the source.

One test deals with SW-620 colon. The experiment in a line: NCI-60 one-dose screen, 48 h (100 = growth as untreated, 0 = no growth, -100 = all killed). The settings on record: 10 µM unless noted.
On to `CCN(CCNc1ccc(C)c2sc3cc(Cl)ccc3c(=O)c12)CC(C)O` (configuration not stated), for which the growth is 11.9% (inactive).
`CC1(C)CC[C@]23CC[C@]4(C)[C@H](CC[C@@H]5[C@@]6(C)C/C(=C/c7cccnc7)C(=O)C(C)(C)[C@@H]6CC[C@]54C)[C@H]2[C@H]1OC3=O`: the growth was 32.9% [100 µM] (inactive).
Take `Cc1ccc(-n2nc3n(/c2=N\C(=O)NS(=O)(=O)c2ccc(C)cc2)CCN3C2=NCCN2)cc1`: the growth was 104% (inactive).
Still for that read-out and setting: for `O=C1Nc2ccccc2/C1=C/C(=O)c1ccc(N2CCOCC2)cc1` the value was 51.6% (inactive); for `Nc1ccc(NC(=O)c2ccccc2)c2c1C(=O)c1ccccc1C2=O`, 98.3% (inactive).
Regarding `CN(C)CCOc1ccc(/C(=C(/CCCl)c2ccccc2)c2ccccc2)cc1`, the growth is 15.8% (inactive).
With `CC[C@@H]1NC(=O)[C@@H]2CCCCN2C(=O)[C@@H]2CCCN2C(=O)[C@@H](NC(=O)[C@H](Cc2cc(F)cc(F)c2)NC(=O)Nc2ccc(C3CC3)cc2F)[C@H](C)OC(=O)[C@@H]2C[C@@H](C)CN2C1=O`, the growth was 27% (inactive).

The subject of the next test is MCF7 breast. The test is described as above. The settings on record: 10 µM unless noted.
`C=C(C)[C@@H]1CC[C@]2(C(=O)OC)CC[C@]3(C)[C@H](CC[C@@H]4[C@@]5(C)CC/C(=N\OCCC(=NCCC#N)NOCCC#N)C(C)(C)[C@@H]5CC[C@]43C)[C@@H]12`: the growth is 12.4% [100 µM] (inactive).
For the molecule `CCCCN(CC)CC(CC)Nc1cc(OC)cc2cccnc12` (configuration not stated), the growth is 98.5% (inactive).
Regarding `COc1ccccc1S(=O)Nc1ccccc1` (configuration not stated), the growth was 95.1% (inactive).
For `COc1cc(Cl)cc(-c2nn(C(=O)NS(=O)(=O)c3ccccc3)cc2-c2ccncc2)c1`, the growth was 99.8% (inactive).
Consider `COc1ccc(CC(C#N)c2ccc(Cl)cc2)cc1` (configuration not stated), for which the growth is 75% (inactive).
Turning to `COc1cc2c(c(OC)c1OC)-c1cc(I)c(O)cc1[C@@H](NC(C)=O)CC2`, the growth is 12.5% (inactive).
For `O=C(O)CSCc1nnc2n(Cc3ccccc3)c(=O)c3c4c(sc3n12)CCCC4`, the growth was 110% (inactive).
Regarding `COc1ccc(C2NC(=O)C(C#N)c3c2sc2c(F)cccc32)cc1` (configuration not stated), the growth was 32.7% (inactive).
As for `CCN=C1C=CC(=C(c2ccc(N(CC)CC)cc2)c2ccc(N(CC)CC)cc2)c2ccccc21`, the growth was -74% (active).
Still for that read-out and setting: the same measure for `CC1(C)C(=NO)C(C)(C)C1=NO`: 106% (inactive); for `Cc1cc(SC#N)ncn1`: 93.3% (inactive); for `COCc1nc2ccccc2[nH]1`: 88.7% (inactive).
Still for that read-out and setting: for `CCN1CCN(CC(=O)Nc2nc3ccc(NCc4ccc(Cl)cc4)cc3s2)CC1` the value was 33.6% (inactive); for `C=C(C)C1CCC2(C(=O)O)CCC3(C)C(CCC4C5(C)CCC(OC(=O)NCc6ccccc6)C(C)(C)C5CCC43C)C12` (configuration not stated), 35.9% (inactive); for `CCc1ccc(C2=C/C(=C/c3ccccc3)C(=O)N2CCc2ccc(S(N)(=O)=O)cc2)cc1`, 96.3% (inactive).
Still for that read-out and setting: for `CCN(CC)c1ccc2cc(NC(=O)OCCNC(=O)CCNC(=O)[C@H](CC(C)C)NC(=O)C(C)(C)NC(=O)C(C)(C)NC(=O)[C@H](CC(C)C)NC(=O)CCNC(=O)C(C)(C)NC(=O)[C@H](CC(C)C)NC(=O)CCNC(=O)[C@@](C)(CC)NC(=O)[C@H](C)NC(=O)CCNC(=O)C(C)(C)NC(=O)[C@H](C)NC(=O)[C@@H]3CCCN3C(=O)[C@@](C)(CC)NC(=O)[C@H](Cc3ccccc3)NC(=O)C3CCCN3C(=O)C(C)(C)NC(=O)C3CCCN3C(=O)C(C)(C)NC(C)=O)c(=O)oc2c1` (some centres not stated) the value was -88.2% (active).
Regarding `COC(=O)c1cc2c(=O)[nH]cc3c2c(n1)CCC3`, the growth was 94.1% (inactive).
As to `C=C(CC(=O)OC)C(C)=O`, the growth is 111% (inactive).
Take `COc1ccc2c(c1)c(-c1noc(C(=O)c3cn(C)c4ncc(Br)cc34)n1)cn2C`: the growth was 79.9% (inactive).
On to `CC(C)(C)OC(=O)N1C=C/C(=C\Cn2cc(-c3ccccc3)nn2)CC1`, for which the growth was 65.5% (inactive).
In the case of `COc1cc2c(c(OC)c1OC)-c1ccc(NNC(N)=S)c(=O)cc1[C@@H](NC(C)=O)CC2`, the growth is 10.1% (inactive).
Consider `CC(C)OC(=O)Nc1cc(F)ccc1F`, for which the growth is 97.1% (inactive).
As for `C=C(C)[C@@H]1CC[C@]2(C)[C@H](CC[C@@H]3[C@@H]([C@@](C)(O)CCC=C(C)C)CC[C@]32C)[C@@]1(C)CCC(=O)O`, the growth was 7.92% [100 µM] (active).
The same measure, in the same setting: the same measure for `COc1cc(-c2cc(-c3ccc(Nc4ncnc5cc(Cl)ccc45)cc3)nc(N3CCCCC3)n2)cc(OC)c1OC`: 86.6% (inactive); for `Cc1ccc(NC(=S)/N=c2/n(-c3ccccc3)nc3n2CCN3C2=NCCN2)cc1`: 94.6% (inactive).
